PubChem BioAssay (NCI)
This is part of a sample that, as a whole, favours compounds with a hit. Of some 83,000 tested, about 20% had one in any assay.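 The endpoint reported here, percent growth, reads 100 for growth as untreated, 0 for no net growth and -100 for all cells dead.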 The source made the active and inactive calls. The calls were made as follows: active = growth percent below 10; inactive = the rest.

Key:
Test in all cases: NCI-60 one-dose screen, 48 h (100 = growth as untreated, 0 = no growth, -100 = all killed)
[1] = tested on: BT-549 breast; details: 10 µM unless noted
[2] = tested on: MDA-MB-435 melanoma; details: 10 µM unless noted
[3] = tested on: SW-620 colon; details: 10 µM unless noted
[4] = tested on: HCT-116 colon; details: 10 µM unless noted
[5] = tested on: HCC-2998 colon; details: 10 µM unless noted
[6] = tested on: KM12 colon; details: 10 µM unless noted
[7] = tested on: MCF7 breast; details: 10 µM

Measured: growth

COc1ccc(C2C3=C(COC3=O)N(CCO)c3cc4c(cc32)CCC4)cc1OC (configuration not stated)
active: [2] -45.6% | [5] -0.413% | [6] -8.65%
inactive: [1] 29.2% | [3] 14.7% | [4] 14.3%

CSc1nc2c(c(=O)[nH]1)N=C1c3ccccc3C(=O)C1C(c1ccccc1)N2 (configuration not stated)
inactive: [1] 40% | [3] 29.8% | [7] 17.3% | [4] 21.8% | [5] 53.1% | [6] 28.1%

N[C@@H](CC/[N+]([O-])=N/O)C(=O)O
inactive: [1] 95.2% | [3] 104% | [7] 93.7% | [4] 99.1% | [5] 112% | [6] 104%

COC(=O)/C(CCC=C(C)C)=C1\[C@@H](OC(C)=O)C[C@@]2(C)[C@H]1C[C@@H](O)[C@H]1[C@@]3(C)CC[C@H](NCc4ccccc4)[C@@H](C)[C@@H]3CC[C@@]12C
inactive: [1] 76.2% | [3] 63.5% | [7] 49.5% | [4] 20.2% | [5] 72.8% | [6] 72.9%

CN1CCN(c2nc(Nc3ccc(O)cc3)nc3ccccc23)CC1
inactive: [1] 70.8% | [3] 57.2% | [7] 44.9% | [4] 94.6% | [5] 46.1% | [6] 65.6%

Cc1ccc(C(=O)c2oc3ccc4c(C)cc(=O)oc4c3c2C)cc1
active: [7] 9.99%
inactive: [1] 40.8% | [2] 29.7% | [3] 23.2% | [4] 21.7% | [6] 17.8%

COc1ccc(/C=C2\CCC/C(=C\c3ccc(OC)c(OC)c3)C2=O)cc1OC
active: [2] -8.1% | [3] -21.7% | [4] -68.3% | [5] -30.1% | [6] -75.2%
inactive: [1] 13%

CN1C(=O)N(C)C2(c3ccccc3)OC(=S)NC12c1ccccc1 (configuration not stated)
inactive: [1] 94.1% | [3] 111% | [7] 91.8% | [4] 94.8% | [5] 106% | [6] 91.9%

c1ccc(CNc2nc(Nc3ccccc3)nc3ccccc23)cc1
inactive: [1] 89.2% | [3] 56.1% | [7] 56.9% | [4] 58.2% | [5] 37.2% | [6] 71.8%

COc1ccc(OC)c(NC(=O)/C(C#N)=C/c2ccco2)c1
inactive: [1] 84.5% | [2] 98.8% | [3] 106% | [7] 47.9% | [4] 95.1% | [6] 95.5%

Cc1ccc2nc(NC(=O)CSC(=S)N3CCN(c4ccccc4)CC3)sc2c1
inactive: [1] 102% | [2] 111% | [3] 109% | [7] 95% | [4] 95% | [6] 95.1%

CCN(CC)CCNC(=O)C(Cl)=C1C(Cl)=C(Cl)C(Cl)=C1Cl
inactive: [1] 33.3% | [2] 33.9% | [3] 34.7% | [7] 28.7% | [4] 13.9% | [6] 23.6%

COc1cc([C@@H]2NC(=O)NC(C)=C2C(=O)Nc2nc(-c3ccc(Cl)cc3)cs2)ccc1O
inactive: [1] 98.8% | [3] 103% | [7] 103% | [4] 99.3% | [5] 104% | [6] 102%

COc1cc(OC)cc(N2C(=O)N(Cc3ccc(C(C)(C)C)cc3)c3ccccc3S2(=O)=O)c1
inactive: [1] 99.6% | [3] 82.2% | [7] 90.7% | [4] 76.2% | [6] 82.6%
active: [5] -46%

COc1cc(C2C3=C(COC3=O)N(CCO)c3cc4c(cc32)OCCO4)cc(OC)c1O (configuration not stated)
inactive: [3] 17.2% | [4] 12.8%
active: [1] -3.23% | [2] -35.1% | [5] -10.7% | [6] -15.3%

COc1cc(C2C3=C(COC3=O)N(CCO)c3cc4c(cc32)CCC4)cc(OC)c1O (configuration not stated)
inactive: [3] 12.1%
active: [1] -7.32% | [2] -26.8% | [4] 8.94% | [5] -22.4% | [6] -20.6%

CCN1CCN(C(=S)SCC(=O)Nc2nc3ccc(C)cc3s2)CC1
inactive: [1] 108% | [2] 116% | [3] 109% | [7] 105% | [4] 94.7% | [6] 108%

O=c1cc(-c2ccccc2)oc2cc(OCc3cn(Cc4ccc(F)cc4)nn3)cc(OCc3cn(Cc4ccc(F)cc4)nn3)c12
inactive: [1] 18.8% | [3] 60.3% | [7] 53.3% | [4] 18.2% | [5] 74.1% | [6] 43.3%

O=C(NC(=S)Nc1cccc(NC(=S)NC(=O)c2ccccc2)c1)c1ccccc1
inactive: [1] 58.4% | [2] 61.4% | [3] 74.6% | [7] 58.3% | [4] 67.2% | [6] 68%

O=C1C(=O)c2c(ccc3ccccc23)-c2ccccc21
inactive: [6] 18.4%
active: [1] -72.6% | [2] -58.6% | [3] -73% | [7] -47.6% | [4] -53.8%

COc1ccc(C2C3=C(COC3=O)N(CCO)c3cc4c(cc32)CCC4)cc1 (configuration not stated)
active: [2] 0.306%
inactive: [1] 38.4% | [3] 31.5% | [4] 33.5% | [5] 61.1% | [6] 21.2%

COc1ccc(C(O)(CCC(C)C)C(CN2CCOCC2)c2ccc(Cl)cc2)cc1 (configuration not stated)
inactive: [1] 62.2% | [3] 28.5% | [7] 55.6% | [4] 26.6% | [5] 64.6% | [6] 48%

CCCC(=O)CC(C)=O.CCCC(=O)CC(C)=O.[Cu]
inactive: [1] 111% | [3] 106% | [7] 92.4% | [4] 95.9% | [5] 102% | [6] 102%

Cc1c(-c2csc(-n3nc(C(F)(F)F)cc3C(F)(F)F)n2)no[n+]1[O-]
inactive: [1] 102% | [2] 99.2% | [3] 104% | [7] 85.1% | [4] 93.1% | [5] 112% | [6] 104%

CCOC(=O)C1=C(C)c2ccc(OC)c(OC)c2C1
inactive: [1] 108% | [2] 112% | [3] 104% | [4] 102% | [5] 91.2% | [6] 101%

O=C(/C=C/c1cccc(Cl)c1)OCc1ccc2cc1OCC#C/C=C\C#CCO2
inactive: [1] 102% | [2] 106% | [3] 108% | [4] 89% | [5] 107%

CCCC(c1nnnn1C1CCCCC1)N1CCN(C(=O)c2ccco2)CC1 (configuration not stated)
inactive: [1] 58.9% | [3] 22.4% | [7] 45.4% | [4] 31.7% | [5] 76.4% | [6] 47.5%

O=S1(=O)N(Cc2ccccc2)[C@@H](Cc2ccccc2)C2O[C@H]2[C@H](Cc2ccccc2)N1Cc1ccccc1 (some centres not stated)
inactive: [1] 63.1% | [2] 60.1% | [3] 50.6% | [4] 17% | [5] 61.4%

Cc1ccc(S(=O)c2ccc([N+](=O)[O-])c3nonc23)cc1 (configuration not stated)
inactive: [1] 95.4% | [3] 29% | [7] 92.9% | [4] 68.9% | [5] 116% | [6] 109%

O=C(c1nc2ccccc2[nH]1)C1[C@@H](c2cccc(O)c2)C2CC3CCCCC3N2[C@@]12C(=O)Nc1cc(Cl)ccc12 (some centres not stated)
inactive: [1] 62.5% | [3] 39.3% | [7] 18.9% | [4] 31.5% | [5] 33.8%

COc1ccc(-n2c(C(O)c3ccccc3)n[nH]c2=S)cc1 (configuration not stated)
inactive: [1] 110% | [3] 105% | [7] 93.7% | [4] 96.3% | [5] 106% | [6] 101%

COc1ccc(-c2cn3c(C(=O)Nc4ccccc4Cl)c(-c4ccccc4)c4c3n2CCCC4)cc1
inactive: [1] 86.4% | [2] 80% | [3] 82.5% | [7] 71.3% | [4] 73.2% | [6] 82.8%

N#C/C(=C\c1c(-c2ccccc2)[nH]c2ccccc12)C(=O)c1ccccc1
inactive: [1] 61.5% | [3] 19.9% | [7] 19.4% | [4] 30.4% | [5] 60.1% | [6] 28.2%

CCCCCCc1cc2cc(-c3nc4ccccc4[nH]3)c(=Nc3ccccc3C)oc2cc1O
active: [5] -78.2%
inactive: [1] 77.3% | [3] 29.6% | [7] 17.5% | [4] 19.2% | [6] 36.4%

CCCc1c(C)c2sc(=O)[nH]c2[nH]c1=O
inactive: [1] 110% | [3] 102% | [7] 97.6% | [4] 106% | [5] 106% | [6] 105%

O=c1oc2ccc(Br)cc2c(=O)n1-c1ccc(I)cc1F
active: [2] -1.76% | [7] 1.41% | [4] 0.0693% | [6] -18%
inactive: [3] 10% | [5] 18.3%

CCCCCCCCCCOC(=O)c1ccccc1C(=O)OCCCC
inactive: [1] 114% | [3] 102% | [7] 102% | [4] 84.9% | [5] 108% | [6] 105%

CC(=O)SC1CC(=O)C=C2CCC3C4CCC(=O)OC4(C)CCC3C21C (configuration not stated)
inactive: [1] 92.4% | [3] 103% | [7] 97% | [4] 102% | [5] 99.3% | [6] 104%

O=c1oc2ccc(I)cc2c(=O)n1-c1ccc(Cl)cc1F
inactive: [3] 11.7% | [5] 16.9%
active: [2] 1.42% | [7] 2.84% | [4] 7.44% | [6] 1.77%

CC(C)C[C@H](C(=O)N[C@H](C(N)=O)C(C)C)N1CC=CCN(OCc2ccccc2)S1(=O)=O
inactive: [1] 98.5% [2.5 µM] | [3] 102% [2.5 µM] | [4] 83.2% [2.5 µM] | [5] 108% [2.5 µM] | [6] 114% [2.5 µM]
